According to PubChem BioAssay (NCI):
This is part of a sample that, as a whole, favours compounds with a hit. Of some 83,000 tested, about 20% had one in any assay.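 For each line, cells grew in 96-well plates with the test compound present at a single concentration for 48 hours.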 Values without a mark were called inactive. Rule for the calls: active = growth percent below 10; inactive = the rest.

Test system: MDA-MB-468 breast
Experiment: NCI-60 one-dose screen, 48 h (100 = growth as untreated, 0 = no growth, -100 = all killed)
Conditions: 10 µM unless noted

| SMILES | growth |
| --- | --- |
| COC(=O)[C@]1(C)CCC[C@]2(C)[C@H]3C[C@H]4C(C(C)C)=C[C@]3(CC[C@H]21)[C@@H]1C(=O)N(CCC#N)C(=O)[C@@H]14 | 86.9% |
| Nn1c(Nc2ccc(S(=O)(=O)Nc3ncccn3)cc2)nnc(/C=C/c2c(O)ccc3ccccc23)c1=O | 96% |
| CCOC(=O)c1ccc(NC(=O)CCCN(CC)CC)cc1 | 115% |
| O=C(CCCCCCSc1nc(-c2ccc(Cl)cc2)cc(-c2ccc(Cl)cc2)n1)NO | 32.6% |
| O=c1[nH]cnc2c1C(c1ccc(Br)cc1)c1sc3c(F)cccc3c1O2 (stereo not given) | 105% |
